Assay [1] can be described thus: inhibitors of TNFa-induced NFkB p65 translocation, primary screen, imaging, HUVEC, MLSMR starter and 10KST1 sets (AID 438;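 active = inhibition above 20% together with a positive visual image hit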;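 also: compound added about 3h40 before a 20 min TNFalpha stimulation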;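 as to inhibition: signal is the nuclear over cytoplasmic p65 intensity ratio per well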). Conditions: HUVEC TNFa-induced p65 nuclear translocation; cell count: measured here: nuclei count (cytotoxicity indicator), at 2.08 µM; inhibition: at 2 µM, stronger effect = higher value, 0% TNFa-plus-vehicle, 100% no-TNFa wells.
Assay [2] in a line: reduction of polyQ htt aggregates in cells – imaging, exon1htt(103Q)mCFP cells, high-content imaging, primary screen (AID 483;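 active = visual image review flags a hit and inhibition of aggregation exceeds 20%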;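 also: compound exposure lasted 3 days before fixation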;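 as to nuclei count: percent of the per-plate median nuclei count of sample wells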). As to conditions: exon1htt(103Q)mCFP cell line, aggregate imaging, at 2 µM; inhibition of aggregation: stronger effect = higher value; nuclei count: measured here: cell count, toxicity.
A short description of assay [3]: endothelial E-selectin expression blockers – imaging, HUVEC, immunofluorescence, MLSMR starter and 10KST1 sets, primary screen (AID 487;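 active = visually confirmed hit in the image check and inhibition above 20%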;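 as to inhibition: signal is fraction of cell area covered by stained E-selectin grains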;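 as to nuclei count: 100% = median nuclei count of all wells on the same plate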). Conditions: HUVEC TNFalpha-induced E-selectin immunofluorescence imaging, at 2 µM; inhibition: stronger effect = higher value; nuclei count: measured here: cell number, toxicity.
Assay [4] has as its target Voltage-gated potassium channel subunit beta-2 (Rattus norvegicus) (UniProt P62483). The assay is described as follows: inhibitors of rat Kvbeta2 reductase activity – biochemical, NADPH fluorescence, primary screen (AID 622;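 active = fluorescence slope higher than the sample average by over 3 SD, cut at about -0.22 in these data, passing the limit was not always enough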;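 also: slope of raw intensity against log time taken from 70 to 1610 s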). Conditions: recombinant KvBeta, 4-cyanobenzaldehyde reduction, at 10 µM, stronger effect = higher value.
Assay [5] has the same target. In words: enhancers of rat Kvbeta2 NADPH turnover – biochemical, NADPH fluorescence, primary screen (AID 623).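 Also: fluorescence intensity change per second fitted from 20 to 320 s.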 Conditions: Recombinant KvBeta, NADPH fluorescence decrease slope, 10 min; at 10 µM; stronger effect = lower value.
The target of assay [6] is Alpha-2C adrenergic receptor (Homo sapiens) (UniProt P18825). In words: compounds altering alpha2C-coupled GIRK flux – cell-based, HEK293 alpha2C/GIRK1/2, thallium flux, primary screen (AID 624;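 active = fluorescence slope after compound addition differing from the mean of all screened samples at 99.7% confidence, in either direction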;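 also: slope of fluorescence ratio to pre-addition baseline per second over 15 to 24 s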). As to conditions: thallium flux BTC fluorescence, at 10 µM, actives lie on both sides.
Chain of Alpha-2C adrenergic receptor (Homo sapiens) (P18825 whole entry, looked up): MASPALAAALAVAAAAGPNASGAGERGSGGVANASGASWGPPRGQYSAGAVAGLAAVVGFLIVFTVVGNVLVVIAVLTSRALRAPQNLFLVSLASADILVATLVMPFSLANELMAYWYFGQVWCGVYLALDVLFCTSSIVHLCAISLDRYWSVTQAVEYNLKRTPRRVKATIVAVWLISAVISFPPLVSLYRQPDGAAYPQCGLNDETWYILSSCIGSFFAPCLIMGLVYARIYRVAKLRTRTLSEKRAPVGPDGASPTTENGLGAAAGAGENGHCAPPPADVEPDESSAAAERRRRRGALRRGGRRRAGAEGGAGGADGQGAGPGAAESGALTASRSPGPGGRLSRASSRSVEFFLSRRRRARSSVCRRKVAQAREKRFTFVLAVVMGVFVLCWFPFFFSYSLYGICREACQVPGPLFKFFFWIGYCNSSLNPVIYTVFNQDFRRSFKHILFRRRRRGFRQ
Assay [7] is described as follows: blockers of RIG-like receptor reporter activation – cell-based, Sendai virus stimulus, luciferase, 10K MLSCN set, TLR/RLR signaling modifier project, primary screen (AID 602276;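 active = inhibition at or above 50% at 10 µM; inactive = inhibition below 50%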;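 also: firefly luciferase from ISG56 promoter only with Renilla not read in this screen; 0% = Sendai virus plus DMSO and 100% = medium plus DMSO without virus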). Conditions: HEK293 RL24 IRF3 luciferase reporter, at 10 µM, stronger effect = higher value. In general terms: In a reporter assay the amount or activity of a reporter protein is the signal.
The nature of assay [8]: TLR3 IRF3 reporter activation blockers – cell-based, poly I:C stimulus, luciferase, 10K MLSCN set, primary screen (AID 602277;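 active = inhibition of the reporter signal at or above 50%; inactive = inhibition below 50%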). Conditions: HEK293-TLR3 RL24 IRF3 luciferase reporter, at 10 µM, stronger effect = higher value.

Calls of active or inactive are those of the source.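 The calls were made as follows, unless noted: active = NADPH fluorescence slope more negative than the mean of all samples by about 3 SD, 99.7% confidence; inactive = the rest.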

Chain of Voltage-gated potassium channel subunit beta-2 (Rattus norvegicus) (P62483 whole entry, looked up): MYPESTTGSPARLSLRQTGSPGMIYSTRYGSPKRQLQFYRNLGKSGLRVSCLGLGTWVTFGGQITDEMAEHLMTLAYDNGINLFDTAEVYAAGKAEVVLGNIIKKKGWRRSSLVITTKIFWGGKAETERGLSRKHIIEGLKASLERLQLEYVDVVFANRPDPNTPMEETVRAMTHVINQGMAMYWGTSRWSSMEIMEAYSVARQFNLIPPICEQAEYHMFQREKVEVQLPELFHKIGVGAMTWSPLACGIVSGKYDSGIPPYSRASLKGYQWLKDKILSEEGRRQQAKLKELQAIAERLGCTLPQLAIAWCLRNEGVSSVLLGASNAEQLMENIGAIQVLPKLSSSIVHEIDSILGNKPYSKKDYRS

What is called inhibition is the change of the read-out against control, counted positive when it falls. Consider `COc1cccc(-c2nc(CS(=O)(=O)CC(=O)N3CCN(c4ccccn4)CC3)c(C)o2)c1`, for which, in assay [1], the cell count worked out at 752. Moreover, the inhibition in assay [1] is -4.4% (inactive); in assay [3], -72.1% (inactive); in assay [7] it was 6.91% (inactive); in assay [8] it was -1.07% (inactive). Further, the inhibition of aggregation in assay [2] was 2.6% (inactive). For the same compound, the figures for the nuclei count in assay [2] and in assay [3] were 115% and 114%, respectively. Also, the fluorescence slope in assay [4] is -0.506 (inactive). In addition, the NADPH fluorescence slope in assay [5] was -1.1e-05 (inactive). The slope in assay [6] is 0.00682 (inactive).

Take `Cc1ccc(Cl)cc1N1CCN(C(=O)CN2C(=O)c3cccc4cccc2c34)CC1`: the cell count in assay [1] stood at 771. In addition, the inhibition in assay [1] was -7.2% (inactive); in assay [3] it was -11.6% (inactive); in assay [7], 9.95% (inactive); in assay [8], 8.22% (inactive). Further, the inhibition of aggregation in assay [2] was -2.2% (inactive). Also, the nuclei count in assay [2] is 89.4%; in assay [3], 101%. Besides, the fluorescence slope in assay [4] was -0.341 (inactive). Besides, the NADPH fluorescence slope in assay [5] is 4.7e-06 (inactive). In addition, the slope in assay [6] was 0.0104 (active).

In the case of `CCn1cc(SCC(=O)Nc2cc(C)on2)c2ccccc21`, the cell count in assay [1] came out at 760. Also, the inhibition in assay [1] is -15.1% (inactive); in assay [3], 29.9% (inactive); in assay [7] it was 26.7% (inactive); in assay [8] it was 25.1% (inactive). The inhibition of aggregation in assay [2] was -0.1% (inactive). Also, the nuclei count worked out at 60.4% in assay [2] and 86.4% in assay [3]. The fluorescence slope in assay [4] was -0.494 (inactive). For the same compound, in assay [5], the NADPH fluorescence slope is -2.7e-05 (inactive). Also, in assay [6], the slope was 0.00702 (inactive).

For the compound `CCOc1ccc(OCC)c(NC(=O)C2CCN(c3ncccn3)CC2)c1`, in assay [1], the cell count was 588. For the same compound, the inhibition in assay [1] was -14.2% (inactive); in assay [3] it was -43.7% (inactive); in assay [7], 8.17% (inactive); in assay [8], 11.1% (inactive). Besides, the inhibition of aggregation in assay [2] is 10.9% (inactive). The nuclei count in assay [2] was 103%; in assay [3] it was 113%. Further, in assay [4], the fluorescence slope was -0.421 (inactive). Further, in assay [5], the NADPH fluorescence slope was -5.1e-05 (inactive). In addition, the slope in assay [6] is 0.0054 (inactive).

As for `CCN(CCCNC(=O)CCNC(=O)Cn1ccc2ccccc2c1=O)c1ccccc1`, the cell count in assay [1] was determined as 393. Further, the inhibition in assay [1] is 4.5% (inactive); in assay [3], -106% (inactive); in assay [7], -0.268% (inactive); in assay [8], -15.2% (inactive). In addition, in assay [2], the inhibition of aggregation was -6.3% (inactive). The nuclei count amounted to 103% in assay [2] and 118% in assay [3]. Also, the fluorescence slope in assay [4] is -0.441 (inactive). In assay [5], the NADPH fluorescence slope is -8.2e-06 (inactive). In assay [6], the slope is 0.00588 (inactive).

In the case of `COCCn1nnnc1C(C(C)C)N1CCN(C(=O)c2ccco2)CC1` (centres undefined), the cell count in assay [1] worked out at 314. In addition, the inhibition in assay [1] was 1.6% (inactive); in assay [3], -23.9% (inactive); in assay [7], -9.3% (inactive); in assay [8], -17.2% (inactive). In addition, the inhibition of aggregation in assay [2] is 10% (inactive). For the same compound, the results for the nuclei count in assay [2] and in assay [3] were 85.2% and 121%, respectively. The fluorescence slope in assay [4] was -0.511 (inactive). Also, the NADPH fluorescence slope in assay [5] was 4.3e-05 (inactive). In addition, the slope in assay [6] was 0.00753 (inactive).

Turning to `Cn1cccc1Cc1nnc(SCC(=O)NCC2CCCO2)n1-c1ccc(F)cc1` (centres undefined), the cell count in assay [1] came out at 716. Also, the inhibition was -4% (inactive) in assay [1], -44.1% (inactive) in assay [3], 10.8% (inactive) in assay [7] and 39.9% (inactive) in assay [8]. Further, the inhibition of aggregation in assay [2] is 50.2% (active). The results for the nuclei count in assay [2] and in assay [3] were 95.9% and 111%, respectively. Moreover, the fluorescence slope in assay [4] was -0.537 (inactive). Moreover, the NADPH fluorescence slope in assay [5] is -3e-05 (inactive). For the same compound, the slope in assay [6] is 0.00677 (inactive).

Take `COc1ccc(-c2nc(CSCC(=O)N3CCN(c4cccc(C)c4)C(C)C3)c(C)o2)cc1OC` (centres undefined): the cell count in assay [1] turned out to be 549. Also, the inhibition was 2.3% (inactive) in assay [1], 5.7% (inactive) in assay [3], 4.11% (inactive) in assay [7] and 8.34% (inactive) in assay [8]. In addition, the inhibition of aggregation in assay [2] was 11.5% (inactive). Moreover, the nuclei count in assay [2] was found to be 92.1%; in assay [3], 83.2%. Moreover, the fluorescence slope in assay [4] is -0.429 (inactive). In addition, in assay [5], the NADPH fluorescence slope is -5.4e-05 (inactive). Further, the slope in assay [6] was 0.00539 (inactive).

For the compound `COc1c(S(=O)(=O)n2nc(C)cc2C)ccc(Cl)c1Cl`, the cell count in assay [1] amounted to 536. Besides, the inhibition was 11.4% (inactive) in assay [1], -25.3% (inactive) in assay [3], -8.21% (inactive) in assay [7] and 15.5% (inactive) in assay [8]. Also, in assay [2], the inhibition of aggregation was -8.9% (inactive). For the same compound, the nuclei count stood at 120% in assay [2] and 68.4% in assay [3]. Besides, the fluorescence slope in assay [4] was -0.434 (inactive). In addition, the NADPH fluorescence slope in assay [5] is -7.2e-05 (inactive). Besides, in assay [6], the slope was 0.0052 (inactive).

For the compound `CCOc1cc(CN2CCN(C(=O)c3ccco3)CC2)ccc1OC`, in assay [1], the cell count was determined as 403. For the same compound, the inhibition was -3% (inactive) in assay [1], 44.9% (inactive) in assay [3], 11.7% (inactive) in assay [7] and 21.2% (inactive) in assay [8]. In addition, the inhibition of aggregation in assay [2] is 8.5% (inactive). For the same compound, the nuclei count in assay [2] came out at 88.9%; in assay [3] it was 104%. For the same compound, in assay [4], the fluorescence slope was -0.33 (inactive). For the same compound, the NADPH fluorescence slope in assay [5] is -1.5e-05 (inactive). In addition, the slope in assay [6] was 0.00559 (inactive).

For the compound `COCCNC(=O)c1snc2ccc(Cl)cc12`, in assay [1], the cell count is 375. In addition, the inhibition is 6.7% (inactive) in assay [1], -175% (inactive) in assay [3], -23.6% (inactive) in assay [7] and -62.4% (inactive) in assay [8]. In addition, the inhibition of aggregation in assay [2] is 4.9% (inactive). In addition, the nuclei count in assay [2] is 89.8%; in assay [3], 97.3%. Further, the fluorescence slope in assay [4] was -0.563 (inactive). In addition, the NADPH fluorescence slope in assay [5] is 3.8e-05 (inactive). Also, in assay [6], the slope is 0.00546 (inactive).

As for `C/C(N)=C(/C#N)C(=O)COC(=O)c1cc(C)n(-c2ccc(F)cc2)c1C`, the cell count in assay [1] came out at 717. In addition, the inhibition is 10.2% (inactive) in assay [1], -93.8% (inactive) in assay [3], 15.2% (inactive) in assay [7] and -211% (inactive) in assay [8]. Further, the inhibition of aggregation in assay [2] was 2.4% (inactive). The nuclei count was 116% in assay [2] and 146% in assay [3]. In addition, the fluorescence slope in assay [4] is -0.487 (inactive). Besides, the NADPH fluorescence slope in assay [5] was 1.6e-05 (inactive). The slope in assay [6] was 0.00428 (inactive).

For `CC(C)OCCCNC(=O)c1cc2c(s1)CS(=O)(=O)C2`, the cell count in assay [1] was determined as 215. In addition, the inhibition is 1.9% (inactive) in assay [1], 25.9% (inactive) in assay [3], 5.68% (inactive) in assay [7] and 5.21% (inactive) in assay [8]. Also, in assay [2], the inhibition of aggregation is 7.5% (inactive). The figures for the nuclei count in assay [2] and in assay [3] were 80.8% and 103%, respectively. Moreover, the fluorescence slope in assay [4] is -0.352 (inactive). Moreover, in assay [5], the NADPH fluorescence slope is -5.6e-05 (inactive). Moreover, in assay [6], the slope is 0.0057 (inactive).

Turning to `CCN(C(=O)COC(=O)c1cc(C)n(-c2ccc(F)cc2)c1C)C1CCS(=O)(=O)C1` (centres undefined), in assay [1], the cell count came out at 496. The inhibition is -3.4% (inactive) in assay [1], -35.5% (inactive) in assay [3], 13.2% (inactive) in assay [7] and 13% (inactive) in assay [8]. The inhibition of aggregation in assay [2] was -3.9% (inactive). The results for the nuclei count in assay [2] and in assay [3] were 114% and 115%, respectively. In addition, the fluorescence slope in assay [4] was -0.537 (inactive). In addition, the NADPH fluorescence slope in assay [5] was 3.5e-06 (inactive). Besides, in assay [6], the slope is 0.00451 (inactive).

The record behind these values is PubChem BioAssay.
